Measurements: PubChem BioAssay (NCI)
The panel holds about 83,000 compounds, 20% with a hit somewhere; the sample as a whole holds those more often.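 How to read the values: 0–100, growth inhibition (40 = 60% inhibited); 0, no net growth; -100 to 0, cell death (-40 = 40% of starting cells died; -100 = all dead).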 Activity calls are given as the source filed them. Rule for the calls: active = growth percent below 10; inactive = the rest.

Legend:
Assay in all cases: NCI-60 one-dose screen, 48 h (100 = growth as untreated, 0 = no growth, -100 = all killed)
HCT-15 colon = details: 10 µM unless noted
HT29 colon = details: 10 µM unless noted
SNB-19 CNS = details: 10 µM unless noted
U251 CNS = details: 10 µM unless noted
PC-3 prostate = details: 10 µM unless noted
SK-MEL-5 melanoma = details: 10 µM unless noted
UACC-62 melanoma = details: 10 µM unless noted
LOX IMVI melanoma = details: 10 µM unless noted
SK-MEL-28 melanoma = details: 10 µM unless noted
SK-MEL-2 melanoma = details: 10 µM unless noted
EKVX NSCLC = details: 10 µM unless noted
SN12C renal = details: 10 µM unless noted
UO-31 renal = details: 10 µM unless noted
TK-10 renal = details: 10 µM unless noted
ACHN renal = details: 10 µM unless noted
CAKI-1 renal = details: 10 µM unless noted
A498 renal = details: 10 µM unless noted
SNB-75 CNS = details: 10 µM
CCRF-CEM leukemia = details: 10 µM unless noted
MOLT-4 leukemia = details: 10 µM unless noted

Measured: growth

CC(O)CN1CCCCC1 (configuration not stated)
inactive: HCT-15 colon 107% | HT29 colon 92.3% | SNB-19 CNS 100% | U251 CNS 99.6% | PC-3 prostate 102% | SK-MEL-5 melanoma 105% | UACC-62 melanoma 101% | LOX IMVI melanoma 101% | SK-MEL-28 melanoma 109% | SK-MEL-2 melanoma 113% | EKVX NSCLC 105% | SN12C renal 96.8% | UO-31 renal 86.3% | TK-10 renal 110% | ACHN renal 108% | CAKI-1 renal 95.7% | A498 renal 94.5%

O=c1ccn(-c2ncnc3nc[nH]c23)cc1
inactive: HCT-15 colon 102% | HT29 colon 109% | SNB-75 CNS 80.6% | SNB-19 CNS 98.4% | U251 CNS 95.5% | PC-3 prostate 96.6% | SK-MEL-5 melanoma 114% | UACC-62 melanoma 92.8% | LOX IMVI melanoma 96.3% | SK-MEL-28 melanoma 94.6% | SK-MEL-2 melanoma 90.9% | EKVX NSCLC 91.4% | SN12C renal 90.3% | UO-31 renal 67% | TK-10 renal 86.4% | ACHN renal 99.3% | CAKI-1 renal 74.6% | A498 renal 87.6% | CCRF-CEM leukemia 89.7% | MOLT-4 leukemia 96%

O=[N+]([O-])c1ccc(-c2cn(-c3ccccc3)c(-c3ccccc3)n2)cc1
inactive: HCT-15 colon 95.2% | HT29 colon 98.6% | SNB-75 CNS 70.7% | SNB-19 CNS 36.3% | U251 CNS 58.6% | PC-3 prostate 48.1% | SK-MEL-5 melanoma 128% | UACC-62 melanoma 83.1% | LOX IMVI melanoma 94.3% | SK-MEL-28 melanoma 96.7% | SK-MEL-2 melanoma 74.8% | EKVX NSCLC 88.7% | SN12C renal 77.6% | UO-31 renal 55% | TK-10 renal 108% | ACHN renal 95.1% | CAKI-1 renal 87.7% | A498 renal 82% | CCRF-CEM leukemia 27.3% | MOLT-4 leukemia 62.7%

O=C(O)/C=C/C(=O)c1ccc(Cl)cc1
inactive: HCT-15 colon 103% | HT29 colon 91.3% | SNB-19 CNS 111% | U251 CNS 100% | PC-3 prostate 106% | SK-MEL-5 melanoma 107% | UACC-62 melanoma 109% | LOX IMVI melanoma 105% | SK-MEL-28 melanoma 115% | SK-MEL-2 melanoma 109% | EKVX NSCLC 114% | SN12C renal 112% | UO-31 renal 90.1% | TK-10 renal 105% | ACHN renal 106% | CAKI-1 renal 107% | A498 renal 107%

C1=Cc2ccccc2N(c2nnc(-c3ccccc3)o2)c2ccccc21
inactive: HCT-15 colon 45.8% | HT29 colon 102% | SNB-19 CNS 96.7% | U251 CNS 66.8% | PC-3 prostate 60.6% | SK-MEL-5 melanoma 72% | UACC-62 melanoma 86.4% | LOX IMVI melanoma 79.9% | SK-MEL-28 melanoma 98.2% | SK-MEL-2 melanoma 108% | EKVX NSCLC 94.3% | SN12C renal 96.2% | UO-31 renal 83.9% | TK-10 renal 114% | ACHN renal 95.1% | CAKI-1 renal 83.3% | A498 renal 80% | CCRF-CEM leukemia 73.9% | MOLT-4 leukemia 83.5%

CC(=O)c1cc2c(N)c(C(=O)Nc3cccc4c3OCCO4)sc2nc1C
inactive: HCT-15 colon 97.3% | HT29 colon 103% | SNB-19 CNS 93.2% | U251 CNS 99.4% | PC-3 prostate 91.4% | SK-MEL-5 melanoma 95.3% | UACC-62 melanoma 67.8% | LOX IMVI melanoma 97.5% | SK-MEL-28 melanoma 94% | SK-MEL-2 melanoma 67.1% | EKVX NSCLC 102% | SN12C renal 103% | UO-31 renal 90.2% | TK-10 renal 104% | ACHN renal 104% | CAKI-1 renal 71.7% | CCRF-CEM leukemia 96.7% | MOLT-4 leukemia 97.4%
active: A498 renal 8.65%

CCCCCCCC[C@@H](O)CC(=O)N[C@@H](CC(N)=O)C(=O)N[C@@H](CCC(N)=O)C(=O)N[C@@H](CC(=O)c1cc(C)cc(O)c1C(=O)c1c(O)cccc1O)CC(C)C
inactive: HCT-15 colon 45.6% | SNB-19 CNS 23.8% | PC-3 prostate 10.8% | SK-MEL-5 melanoma 16.1% | LOX IMVI melanoma 12.5% | SK-MEL-28 melanoma 28.5% | SK-MEL-2 melanoma 51.9% | EKVX NSCLC 61.1% | SN12C renal 25.4% | UO-31 renal 63.2% | ACHN renal 31.9% | CAKI-1 renal 40.6% | CCRF-CEM leukemia 11.6% | MOLT-4 leukemia 14%
active: HT29 colon 2.56% | U251 CNS 4.49% | UACC-62 melanoma 0.947% | TK-10 renal -6.12% | A498 renal -3.25%

CC(C)(C)n1cc(-c2ccnc(NCCNS(=O)(=O)c3ccc(Cl)cc3)c2)c(-c2cccc(O)c2)n1
inactive: HCT-15 colon 15.1% | HT29 colon 16.6% | SNB-19 CNS 76.6% | U251 CNS 46.1% | PC-3 prostate 34.5% | SK-MEL-5 melanoma 25% | UACC-62 melanoma 71.7% | LOX IMVI melanoma 41.5% | SK-MEL-28 melanoma 63.3% | SK-MEL-2 melanoma 74.3% | EKVX NSCLC 60.2% | SN12C renal 61.6% | UO-31 renal 49.6% | TK-10 renal 108% | ACHN renal 76.8% | CAKI-1 renal 71.8% | A498 renal 69.4% | CCRF-CEM leukemia 50.3% | MOLT-4 leukemia 31.9%

Cc1ccc(N2CCN(C(C)C(N)=O)CC2)cc1 (configuration not stated)
inactive: HCT-15 colon 115% | HT29 colon 118% | SNB-19 CNS 101% | U251 CNS 107% | PC-3 prostate 105% | SK-MEL-5 melanoma 110% | UACC-62 melanoma 91.4% | LOX IMVI melanoma 107% | SK-MEL-28 melanoma 119% | SK-MEL-2 melanoma 134% | EKVX NSCLC 118% | SN12C renal 92.8% | UO-31 renal 82.2% | TK-10 renal 114% | ACHN renal 106% | CAKI-1 renal 107% | A498 renal 115% | CCRF-CEM leukemia 98.2% | MOLT-4 leukemia 117%

OC(c1cc2cc(Br)ccc2c2cc(Br)ccc12)C1CCCCN1 (configuration not stated)
inactive: A498 renal 24%
active: HCT-15 colon -71.6% | HT29 colon -82.5% | SNB-19 CNS -70.9% | U251 CNS -94.5% | PC-3 prostate -88.5% | SK-MEL-5 melanoma -1.27% | UACC-62 melanoma -79.4% | LOX IMVI melanoma -62% | SK-MEL-28 melanoma -93.2% | SK-MEL-2 melanoma -73.5% | EKVX NSCLC -70.7% | SN12C renal -73.8% | UO-31 renal -80.6% | TK-10 renal -90.5% | ACHN renal -73.4% | CAKI-1 renal -81% | CCRF-CEM leukemia -57.4% | MOLT-4 leukemia -71.9%

Cc1ccc(C(=O)NCCCNc2nccc(-n3ccc4cccnc43)n2)cc1
inactive: HCT-15 colon 102% | HT29 colon 106% | SNB-19 CNS 90.6% | U251 CNS 93.2% | PC-3 prostate 97.8% | SK-MEL-5 melanoma 99.5% | UACC-62 melanoma 102% | LOX IMVI melanoma 97% | SK-MEL-28 melanoma 106% | SK-MEL-2 melanoma 105% | EKVX NSCLC 86.1% | SN12C renal 95.1% | UO-31 renal 85.9% | TK-10 renal 67.7% | ACHN renal 83.2% | CAKI-1 renal 96.6% | A498 renal 81.7% | CCRF-CEM leukemia 107% | MOLT-4 leukemia 94.1%

COc1ccc(Nc2nn3c(-c4ccccc4)cc(-c4ccccc4)nc3c2C(N)=O)c(OC)c1
inactive: HCT-15 colon 70.5% | HT29 colon 41.9% | SNB-19 CNS 58.2% | U251 CNS 18.6% | PC-3 prostate 44.6% | SK-MEL-5 melanoma 55.9% | UACC-62 melanoma 40.7% | LOX IMVI melanoma 54.6% | SK-MEL-28 melanoma 71% | SK-MEL-2 melanoma 70.1% | EKVX NSCLC 67.7% | SN12C renal 46.4% | UO-31 renal 86.9% | TK-10 renal 29.7% | ACHN renal 67% | CAKI-1 renal 77.4% | A498 renal 70.5% | CCRF-CEM leukemia 73.2% | MOLT-4 leukemia 72.3%

Cn1ccc(Nc2nccc(Oc3ccc(C(=O)Nc4cccc(F)c4)c(Cl)c3)n2)c1
inactive: HCT-15 colon 91.9% | HT29 colon 100% | SNB-19 CNS 77.6% | U251 CNS 96.2% | PC-3 prostate 63.6% | SK-MEL-5 melanoma 39.5% | UACC-62 melanoma 66.8% | LOX IMVI melanoma 91.9% | SK-MEL-28 melanoma 96.6% | SK-MEL-2 melanoma 58% | EKVX NSCLC 47.1% | SN12C renal 73.4% | UO-31 renal 62.6% | TK-10 renal 54.4% | ACHN renal 44.7% | CAKI-1 renal 69.6% | A498 renal 46.9% | CCRF-CEM leukemia 58.4% | MOLT-4 leukemia 83.3%

C=CCn1cc(-c2nc3ccccc3s2)c2cc(-c3ccc4c5c(cccc35)C(=O)N(CCN3CCNCC3)C4=O)ccc21
inactive: HCT-15 colon 16.1% | HT29 colon 11% | SNB-19 CNS 90% | U251 CNS 95.2% | PC-3 prostate 65.2% | SK-MEL-5 melanoma 99.1% | UACC-62 melanoma 93.6% | LOX IMVI melanoma 77.6% | SK-MEL-28 melanoma 107% | SK-MEL-2 melanoma 99% | EKVX NSCLC 87.8% | SN12C renal 76.3% | UO-31 renal 80.7% | TK-10 renal 132% | ACHN renal 67.4% | CAKI-1 renal 74% | A498 renal 98.9% | CCRF-CEM leukemia 30.2% | MOLT-4 leukemia 92.8%

CCNc1nc(S(=O)(=O)CC)nc2ccccc12
inactive: HCT-15 colon 92.3% | HT29 colon 95.5% | SNB-19 CNS 103% | U251 CNS 101% | PC-3 prostate 96.8% | SK-MEL-5 melanoma 90.8% | UACC-62 melanoma 90.8% | LOX IMVI melanoma 101% | SK-MEL-28 melanoma 108% | SK-MEL-2 melanoma 94.6% | EKVX NSCLC 95% | SN12C renal 101% | UO-31 renal 82.4% | TK-10 renal 112% | ACHN renal 86.1% | CAKI-1 renal 72.8% | A498 renal 113% | CCRF-CEM leukemia 86.6% | MOLT-4 leukemia 91%

C/C=C/C1=CN2C(=O)c3cc(OC4OC(C)C(NC)C(C)(O)C4O)c(C)cc3N=C[C@@H]2C1 (some centres not stated)
inactive: SNB-19 CNS 14.7% | SK-MEL-2 melanoma 27.8% | TK-10 renal 22.3%
active: HCT-15 colon 4.13% | HT29 colon 5.72% | U251 CNS 9.48% | PC-3 prostate 7.19% | SK-MEL-5 melanoma -51.3% | UACC-62 melanoma -80.4% | LOX IMVI melanoma -11.2% | SK-MEL-28 melanoma -24.2% | EKVX NSCLC 6.04% | SN12C renal 4.16% | UO-31 renal -34.5% | ACHN renal -4.55% | CAKI-1 renal -8.21% | A498 renal -77.5% | CCRF-CEM leukemia 0.51% | MOLT-4 leukemia 2.77%
